PubChem BioAssay (NCI)
Values joined by “and” are separate entries in the source; they are usually repeats but may differ in a detail not shown here. Equal values may be shown once. Compounds without any hit were thinned out: in the full panel of roughly 83,000, 20% have a hit.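 Method: cells in 96-well plates; compound added at one concentration; 48 h incubation; percent growth measured; values under 10 scored active.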 Active and inactive are the calls of the source.

Assays:
Assay in all cases: NCI-60 one-dose screen, 48 h (100 = growth as untreated, 0 = no growth, -100 = all killed)
Details in all cases: 10 µM unless noted
DU-145 prostate = test system: DU-145 prostate
K-562 leukemia = test system: K-562 leukemia
MALME-3M melanoma = test system: MALME-3M melanoma
MDA-MB-231 breast = test system: MDA-MB-231 breast
RXF 393 renal = test system: RXF 393 renal
SF-268 CNS = test system: SF-268 CNS
SF-295 CNS = test system: SF-295 CNS
SF-539 CNS = test system: SF-539 CNS
UACC-257 melanoma = test system: UACC-257 melanoma

| Compound | growth (DU-145 prostate) | growth (K-562 leukemia) | growth (MALME-3M melanoma) | growth (MDA-MB-231 breast) | growth (RXF 393 renal) | growth (SF-268 CNS) | growth (SF-295 CNS) | growth (SF-539 CNS) | growth (UACC-257 melanoma) |
| --- | --- | --- | --- | --- | --- | --- | --- | --- | --- |
| ON=C(C1CCCCC1)C1CCCCC1 | 107% (inactive) | 108% (inactive) | 91.9% (inactive) | 95.3% (inactive) | 109% (inactive) | 98.1% (inactive) | 105% (inactive) | 96.3% (inactive) | 99.5% (inactive) |
| COc1cc(C2c3cc4c(cc3C(OC(=O)C[n+]3ccccc3)C3COC(=O)C23)OCO4)cc(OC)c1OC (stereo not drawn) | -40.1% (active) | 6.79% (active) | 59% (inactive) | -2.88% (active) | 41.1% (inactive) | 8.83% (active) | 1.14% (active) | -9.3% (active) | 55.1% (inactive) |
| CCN(CC)Cc1cc2[nH]c3c4ccc(Cl)cc4ncc3c2cc1OC | 10.7% (inactive) | -45.5% (active) | 77.2% (inactive) and 107% (inactive) | -4.73% (active) and 16.6% (inactive) | -43.2% (active) and -29.8% (active) | 22.9% (inactive) and 89.1% (inactive) | 102% (inactive) and 90.9% (inactive) | -73.3% (active) and -71.9% (active) | 94.5% (inactive) and 104% (inactive) |
| CCC/C(=N/NC(N)=O)c1ccco1 | 109% (inactive) | 104% (inactive) | 83.8% (inactive) | 100% (inactive) | 105% (inactive) | 102% (inactive) | 98.4% (inactive) | 93% (inactive) | 98.6% (inactive) |
| Cc1onc(-c2c(F)cccc2Cl)c1-c1ncc(-c2ccc(Cl)cc2)o1 | 97.2% (inactive) and 50.2% (inactive) | 27.9% (inactive) and 21.5% (inactive) | 60.2% (inactive) and 46.6% (inactive) | 54.1% (inactive) and 46.3% (inactive) | 89.9% (inactive) and 52.7% (inactive) | 66.2% (inactive) and 49.8% (inactive) | 43.8% (inactive) and 42.2% (inactive) | 68% (inactive) and 36.5% (inactive) | 22.5% (inactive) |
| N=C(N)N1CCc2ccccc2C1 | 105% (inactive) and 97.3% (inactive) | 71.4% (inactive) and 108% (inactive) | 82% (inactive) and 110% (inactive) | 99% (inactive) and 103% (inactive) | 97.2% (inactive) and 121% (inactive) | 98.9% (inactive) and 97.3% (inactive) | 88% (inactive) and 106% (inactive) | 104% (inactive) and 96.8% (inactive) | 86.5% (inactive) and 95.4% (inactive) |
| CC(=O)C[n+]1ccccc1Sc1ccc(Cl)cc1 | 95% (inactive) | 90.9% (inactive) | 97.1% (inactive) | 52.3% (inactive) | 109% (inactive) | 74.9% (inactive) | 82.9% (inactive) | 68.8% (inactive) | 99% (inactive) |
| O=c1[nH]nnc2cc(Cl)ccc12 | 108% (inactive) and 114% (inactive) | 119% (inactive) and 98.3% (inactive) | 124% (inactive) and 113% (inactive) | 105% (inactive) and 97.6% (inactive) | 119% (inactive) and 111% (inactive) | 101% (inactive) and 95.4% (inactive) | 103% (inactive) | 104% (inactive) and 106% (inactive) | 98.6% (inactive) and 105% (inactive) |
| CN(C)CC(CN(C)C)C(O)c1ccccc1 (stereo not drawn) | 110% (inactive) | 94.5% (inactive) | 105% (inactive) | 114% (inactive) | 110% (inactive) | 99% (inactive) | 96.9% (inactive) | 90.7% (inactive) | 102% (inactive) |
| COc1ccc2oc3c(ccc[n+]3C)c(=O)c2c1 | 113% (inactive) | 99% (inactive) | 102% (inactive) | 110% (inactive) | 108% (inactive) | 101% (inactive) | 99.5% (inactive) | 98.2% (inactive) | 87.3% (inactive) |
| c1ccc2c[n+](Cc3ccc4ccccc4n3)ccc2c1 | 99.8% (inactive) | 63.8% (inactive) | 75.7% (inactive) | 89.4% (inactive) | 91% (inactive) | 85.7% (inactive) | 91.4% (inactive) | 82.5% (inactive) | 56% (inactive) |
| CC1(CO)CCCC1NCCNC1CCCC1(C)CO (stereo not drawn) | 120% (inactive) and 88.9% (inactive) | 110% (inactive) and 99% (inactive) | 116% (inactive) and 103% (inactive) | 92.2% (inactive) and 113% (inactive) | 109% (inactive) and 119% (inactive) | 115% (inactive) and 105% (inactive) | 94.9% (inactive) and 105% (inactive) | 103% (inactive) and 105% (inactive) | 100% (inactive) |
